Screens deposited in PubChem BioAssay by National Center for Advancing Translational Sciences (NCATS).
Compounds with a hit are over-represented: about 10% of the library has one in this group of screens.
GPT2 inh – inhibitors of human GPT2 alanine aminotransferase | Q8TD30 | Recombinant GPT2, coupled pyruvate oxidase/HRP Amplex Red fluorescence | Potency, µM (series often up to 57.7 µM), for the others: top-dose activity change, negative = inhibition, hits mostly inhibitors | 100,000 tested, 0.25% active | AID 1671188; note: nearly all actives have a fitted effect of over 60% in size
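Fluorescence read-out: pyruvate from GPT2 turnover coupled to pyruvate oxidase, HRP and Amplex Red (0.2mM ThPP, 0.2U/mL PO and HRP, 50uM Amplex final). Substrates 250uM a-KG, 2mM L-alanine; enzyme 10ng/uL; 30 min RT.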
FLuc inh – blocks purified firefly luciferase enzyme activity. purified P. pyralis luciferase, luminescence, biochemical. Potency, µM (titrated, usually from 115 µM), most hits filed as inhibitors. 76,000 tested, 2.5% active. AID 1347043; note: nearly all actives have a fitted effect of over 65% in size
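Purified 10nM P. pyralis luciferase with 10uM D-luciferin and 10uM ATP in 50mM Tris acetate pH 7.5, 10mM Mg acetate, 0.01% Tween-20, 0.05% BSA. qHTS titration; luminescence read by CCD imager.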
HEK293 tox – HEK 293 cell cytotoxicity. HEK 293 viability, ATP luminescence (CellTiter-Glo), 48-72 h. Potency, µM (top dose mostly 115 µM), without a hit: at the highest dose activity change, negative = cytotoxicity, hits mostly inhibitors. 94,000 tested, 6.6% active. AID 1345083; note: nearly all actives have a fitted effect of over 60% in size
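Luminescence from cellular ATP, measured with CellTiter-Glo, indicates HEK 293 viability. Cells plated at 250 cells/well are treated with compound for 48 or 72 hr at 37 degree Celsius before reagent addition.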
hNpr1 antagonist – blocks ANP-stimulated signaling of human Npr1 receptor; HEK293 hNpr1 GloSensor cGMP, ANP-stimulated luminescence; AID 1347048; Potency, µM (titrated, usually from 46.3 µM), without a hit: top-dose activity change, negative = inhibition, actives largely listed as inhibitors; 76,000 tested, 1.6% active; calls by dose curve; note: nearly all actives have a fitted effect of over 60% in size
Target sequence (P16066 whole entry, looked up): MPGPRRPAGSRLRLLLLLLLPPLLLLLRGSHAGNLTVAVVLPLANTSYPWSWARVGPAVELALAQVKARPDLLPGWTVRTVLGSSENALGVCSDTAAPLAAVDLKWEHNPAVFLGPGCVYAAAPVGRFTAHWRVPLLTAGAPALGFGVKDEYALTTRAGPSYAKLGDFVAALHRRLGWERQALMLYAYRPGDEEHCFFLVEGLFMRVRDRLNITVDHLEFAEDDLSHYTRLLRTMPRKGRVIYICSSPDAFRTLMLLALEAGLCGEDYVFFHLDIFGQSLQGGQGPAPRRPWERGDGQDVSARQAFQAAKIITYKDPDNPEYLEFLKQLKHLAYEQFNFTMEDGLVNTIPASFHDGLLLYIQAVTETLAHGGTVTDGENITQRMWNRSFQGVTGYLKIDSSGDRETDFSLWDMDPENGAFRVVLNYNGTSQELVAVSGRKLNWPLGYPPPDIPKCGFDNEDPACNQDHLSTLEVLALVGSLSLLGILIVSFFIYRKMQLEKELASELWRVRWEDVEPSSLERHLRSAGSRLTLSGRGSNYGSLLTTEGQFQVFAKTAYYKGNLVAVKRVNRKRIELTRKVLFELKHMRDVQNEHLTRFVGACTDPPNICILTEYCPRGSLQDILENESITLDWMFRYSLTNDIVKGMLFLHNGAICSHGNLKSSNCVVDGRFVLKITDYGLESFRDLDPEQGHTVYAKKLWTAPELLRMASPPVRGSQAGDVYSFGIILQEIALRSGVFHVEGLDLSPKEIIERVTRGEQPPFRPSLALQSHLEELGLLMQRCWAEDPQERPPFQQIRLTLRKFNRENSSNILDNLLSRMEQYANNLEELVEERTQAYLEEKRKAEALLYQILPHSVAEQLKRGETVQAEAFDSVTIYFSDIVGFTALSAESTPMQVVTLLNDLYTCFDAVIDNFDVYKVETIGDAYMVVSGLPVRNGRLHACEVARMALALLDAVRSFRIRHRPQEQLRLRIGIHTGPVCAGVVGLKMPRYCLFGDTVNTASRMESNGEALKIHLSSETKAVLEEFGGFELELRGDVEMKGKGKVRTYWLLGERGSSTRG
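Compound pre-incubated 30 min at room temperature on GloSensor-loaded HEK293 cells stably carrying hNpr1 and the pGS-40F cGMP biosensor. Stimulation uses hNppA at 0.1 nM final; luminescence is taken at baseline and 20 min post-agonist.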
3T3 cytotox – cytotoxic compounds in NIH 3T3 cells. AID 1345082. Potency, µM (doses to about 96.7 µM), for the others: at the top dose activity change, negative = cytotoxicity, hits mostly inhibitors. NIH 3T3 viability, CellTiter-Glo ATP luminescence, 48-72 h. 94,000 tested, 4.3% active; note: nearly all actives have a fitted effect of over 55% in size
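Cells were seeded at 400 per well, treated with pin-transferred compound, and kept 48 or 72 hr at 37 °C before CellTiter-Glo addition and luminescence imaging of cellular ATP.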
Active calls of the source: *; i = inactive; ? = inconclusive; nt = no result given; [ ] = another dose, or the depositor's remark. Unless noted, calls come from the whole dose curve; as a rule, active = well fitted curve in the direction sought with a large enough effect; inconclusive = small, poorly fitted or top-dose-only effect, or another doubt; inactive = no such curve, though single readings can be large; an effect the other way counts as inactive or inconclusive. % is set by controls: 0 for no effect and ±100 for the full control effect; potency is the fitted concentration of half-maximal effect.

SMILES | GPT2 inh | FLuc inh | HEK293 tox | hNpr1 antagonist | 3T3 cytotox
N#Cc1cccc(CN2C[C@@H](CO)[C@H](C(=O)NC3CC3)C2)c1 | i | i | -0.8% | -0.1% | i
O=C(NCC1CC1)c1ccc2c(c1)C1(CCN(CC3CC3)C1)CN2Cc1ccccc1 (stereo not drawn) | -11.7%[88.5 µM] | i | ? | -9.1%[70.6 µM] | 79.4µM*
O=C(c1ccc(F)cc1)N1CC(Oc2ccc(-c3nc(-c4ccccc4)no3)cc2)C1 | i | i | ? | -11.4% | -13.2%
O=C(C1CC1)N1CCC2(CC1)CC(c1cccc(C(F)(F)F)c1)=NO2 | nt | nt | 56.2µM* | nt | ?
CC1=C[C@@H](CNC(=O)c2cnccn2)[C@H](C(C)C)C[C@H]1Cc1nnc(-c2ccccc2F)o1 | -24.6% | i | 35.5µM* | -21.9% | ?
COc1ccc(-c2ccc(C(=O)N3CCN(C(=O)NC4CCCC4)CC3)cc2)nn1 | nt | nt | i | nt | i
CCOC(=O)C1CCCN(C(=O)C2COC3(CCCCC3)N2C(=O)c2cc(F)cc(F)c2)C1 (stereo not drawn) | -6.1% | i | -8.5% | 3.7% | -14.5%
COc1ccc(CC(=O)NCCNC(=O)c2ccc(-c3cccc(C(F)(F)F)c3)cc2)cc1 | nt | nt | 25.1µM* | nt | -24.5%
O=C(c1cnc2n1CCN(CCc1ccccc1)CC2)N1CCC(c2ccccc2)CC1 | -5.6%[88.5 µM] | i | 79.4µM* | ? | ?
CCOC(=O)[C@@H]1[C@@H](O)C(=O)N(Cc2ccccc2)C12CCN(C(=O)Cc1ccc(OC)cc1)CC2 | nt | nt | 2.1% | nt | ?
O=C1NCCCCCCN(C(=O)CCC2CCCC2)[C@H]2C[C@H](c3nc(Cc4ccccc4)no3)C[C@@H]12 | i | i | 31.6µM* | -7.7% | ?
O=C(c1cccc(F)c1)N1CCC(n2cc(-c3nc(-c4ccccc4)no3)nn2)C1 (stereo not drawn) | i | i | ? | -4.9% | ?
Cc1ccc(NC(=O)N2CCc3c(c4ccccc4n3C)C2)cc1C | i | ? | 44.7µM* | -20.1% | ?
Cc1cc(CN2CCc3nc(C(C)C)nc(-c4ccc(Cl)cc4)c3CC2)no1 | i | nt | ? | nt | ?
CC(C)CCNC(=O)c1c(OCC2CC2)cc(=O)n2c1CCCCC2 | i | i | ? | -0.8% | 35.5µM*
CNC(=O)c1ccc(CNc2nc(CCN)nc3sc(C)c(C)c23)o1 | -5.2% | i | 50.1µM* | -18.0% | ?
CN1CCC(N[C@H]2[C@H](O)[C@H](O)C[C@@H]2c2ccc(N3CCOCC3)nc2)CC1 | -8.8%[88.5 µM] | i | -1.2%[172 µM] | -1.3%[70.6 µM] | -2.0%[138 µM]
O=C(c1cccc(F)c1)N1CCCC(n2cc(-c3nc(-c4ccccc4)no3)nn2)C1 (stereo not drawn) | -12.8% | ? | ? | ? | ?
Cc1ccc(-c2nc(C(=O)NCc3cccc(C)c3)no2)cc1 | 2.6% | ? | 79.4µM* | -3.1% | ?
COc1ccc(-c2cc(N3CCCC(NC(=O)c4ccc(OC)c(F)c4)C3)n[nH]2)cc1 (stereo not drawn) | ? | ? | 39.8µM* | -12.7% | ?
O=C(NCc1cccs1)c1ccc2nnc(-c3ccc(OC(F)(F)F)cc3)n2c1 | i | nt | ? | nt | ?
CN(C)c1cccc(C(=O)NC2CCN(c3cc(-c4ccc(F)cc4)[nH]n3)CC2)c1 | i | 35.5µM* | ? | ? | ?
COc1ccc(OCC(O)CN2CCC(=O)N(CC(C)(C)C)Cc3cc4c(cc32)OCO4)cc1 (stereo not drawn) | nt | nt | 50.1µM* | nt | ?
COc1ccc(CNC(=O)c2nnn3c2CN(Cc2cccc(Cl)c2)C(=O)CC3)cc1OC | 0.3% | i | -26.5% | -9.8% | ?
O=C(NCc1ccccc1)c1ccccc1OC1CN(Cc2ccncc2)C1 | i | i | 39.8µM* | -5.9% | ?
SMILES | GPT2 inh | FLuc inh | HEK293 tox | hNpr1 antagonist | 3T3 cytotox
COc1cccc(CNC(=O)CN2CCCc3nc(C4CC4)ncc3C2=O)c1OC | -4.7% | i | i | 6.0% | i
CCOC(=O)c1cccc(NC(=O)c2cnc(-c3ccc(C)cc3)nc2-c2ccncc2)c1 | -16.8% | i | ? | -15.0% | -16.2%
COc1cccc(CN2Cc3nc(OCc4ccc(F)cc4)ccc3OCC2=O)c1 | i | i | 100µM* | ? | ?
CCNc1ncc(C(=O)NC(C)c2cnn(-c3ccccc3C)c2C)cn1 (stereo not drawn) | 4.4% | i | -18.1% | -24.4% | -19.7%
O=C1NCCCCCCN[C@H]2C[C@H](c3nc(-c4cccnc4)no3)C[C@@H]12 | -6.2% | i | -11.1% | 5.2% | -8.6%
CC(C)c1nc2c(c(-c3ccc(O)cc3)n1)CCN(Cc1ccccc1C(F)(F)F)CC2 | i | i | 35.5µM* | ? | 28.2µM*
Cn1cccc1-c1noc(C2CCN(C(=O)CCCc3ccccc3)C2)n1 (stereo not drawn) | ? | nt | ? | nt | -30.8%
COc1ccc(C(=O)N[C@@H]2c3ccccc3C3(CCNCC3)[C@H]2OC)cc1C | -16.9% | i | ? | -4.2% | ?
O=C(NCc1ccc(C(F)(F)F)cc1)C1CCCN(Cc2cccc(-c3ccsc3)c2)C1 (stereo not drawn) | nt | nt | ? | nt | 35.5µM*
O=C(NCCc1cnc[nH]1)c1ccc(-c2ncc3cnc(-c4ccccc4)cn23)cc1 | -7.8%[88.5 µM] | nt | nt | nt | nt
Cc1cc(C(=O)N[C@H](c2ccccn2)C2CC(O)C2)c2c(C)noc2n1 (stereo partly drawn) | i | i | -22.0% | 1.0% | -11.0%
O=c1cc(C2=CCOCC2)oc2c(-c3cccc4[nH]ccc34)nccc12 | 1.6%[88.5 µM] | i | 39.8µM* | -12.8%[70.6 µM] | ?
O=C1NC(=NC2CCCC2)C2(CCN(CC3CCCCC3)C2)N1c1cc(F)cc(F)c1 (stereo not drawn) | i | nt | 35.5µM* | nt | ?
